High-throughput results as filed in PubChem BioAssay.
FMDV inh = antivirals against foot and mouth disease virus. FMDV antiviral cell-based qHTS. Potency, µM (doses to about 57.9 µM), inactives show top-dose activity change, negative = inhibition, actives largely listed as inhibitors. 410,000 compounds, 1.2% hits. AID 1159524; calls by dose curve; tested in HEK293T cells; further: read-out not given here; nearly all actives have a fitted effect of over 45% in size
VACV Venus inh = inhibitors of vaccinia virus (Venus reporter). Potency, µM (series often up to 36.5 µM), without a hit: at the highest dose activity change, negative = inhibition, actives largely listed as inhibitors. 330,000 compounds, 0.46% hits. Vaccinia virus Venus reporter expression, fluorescence; calls by dose curve; tested in A549 cells; further: nearly all actives have a fitted effect of over 30% in size
Vaccinia mCherry = vaccinia inhibition (mCherry reporter) | Vaccinia virus mCherry reporter infection, fluorescence | Potency, µM (doses to about 36.5 µM), for the others: at the top dose activity change, negative = inhibition, hits mostly inhibitors | AID 720579 | 310,000 compounds, 0.63% hits; calls by dose curve; tested in A549 cells; further: nearly all actives have a fitted effect of over 35% in size
Giardia FBPA inh = blocks Giardia fructose-bisphosphate aldolase activity. purified Giardia FBPA. Potency, µM (highest dose often 59.6 µM), for the others: at the highest dose activity, negative = inhibition, most hits filed as inhibitors. 290,000 compounds, 0.71% hits. AID 2451; active means well fitted inhibition curve with a large enough effect; inconclusive means small, poorly fitted or top-dose-only effect, or effect the other way; further: nearly all actives have a fitted effect of over 55% in size
Target sequence (A8B2U2 whole entry, looked up): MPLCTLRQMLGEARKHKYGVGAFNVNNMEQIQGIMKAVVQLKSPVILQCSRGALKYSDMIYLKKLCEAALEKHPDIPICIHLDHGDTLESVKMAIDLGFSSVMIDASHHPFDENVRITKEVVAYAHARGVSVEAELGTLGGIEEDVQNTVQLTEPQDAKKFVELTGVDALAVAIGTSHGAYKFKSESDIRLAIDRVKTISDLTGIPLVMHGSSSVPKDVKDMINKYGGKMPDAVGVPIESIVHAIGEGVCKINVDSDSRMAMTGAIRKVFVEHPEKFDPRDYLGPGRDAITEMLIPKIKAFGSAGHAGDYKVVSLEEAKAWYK
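40 nM FBPA preincubated 10 min at RT with compound (up to 57.5 uM final), then substrate plus GAPDH/TPI/NAD/arsenate coupling and diaphorase/resazurin added. Fluorescence read after 20 min at RT, 525/598 nm.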
* hit, by the source's call; i = inactive; u = inconclusive; x = not tested or not shown; [ ] = another dose, or the depositor's remark. This is a sample that favours compounds with a hit; in the whole collection about 2.2% have one here. On the % scale 0 is the no-effect control and ±100 the full control effect; potency means the concentration at half of the fitted maximal effect.

SMILES	FMDV inh	VACV Venus inh	Vaccinia mCherry	Giardia FBPA inh
O=[N+]([O-])c1ccc2nc(CO)[nH]c2c1	x	-16%	-19%	x
Cc1ccc(CN2CCOc3ccc(CN4CCC(O)(c5cccnc5)CC4)cc3C2)cc1	u	-21%	-28%	x
CC1CCC2C(=O)N3C(CCC(C)[C@H]3c3ccccc3Br)C(=O)N2C1c1ccccc1Br (stereo partly drawn)	x	x	x	0%[12.9 µM]
Cc1c(NC(=O)/C(C#N)=C/c2ccccc2)c(=O)n(-c2ccccc2)n1C	-25%	-9%	-7%	2%
CCn1c(C)nc2cc(C(=O)n3cc(C(=O)c4cc(F)ccc4O)cn3)ccc21	x	x	x	6%
Cc1ccccc1C1=NC(C(F)(F)F)(C(F)(F)F)c2c(n(C)c(=O)n(C)c2=O)N1	-23%	-22%	i	3%
c1ccc(C2(NC3=NCCO3)CCCCC2)cc1	-3%	4µM*	u	x
Cc1nccn1CC(=O)N/N=C/c1cc(Br)cs1	-14%	2%	-7%	1%
C[C@H](N)[C@H](O)c1ccc(O)c(O)c1	x	x	x	7.1µM*
Cc1nn2c(N3CCN(C(=O)c4ccco4)CC3)cc(C(C)(C)C)nc2c1-c1ccccc1	14µM*	10µM*	x	2%
COC1=CC(=O)C(O)=C/C1=C\C=C\c1ccccc1	40µM*	2%	-5%	22µM*
COc1ccccc1CCc1nnc(CCC(=O)NCC(C)Oc2cccnc2)o1 (stereo not drawn)	-22%	x	x	1%
CC1CCCN(S(=O)(=O)c2cc(C(=O)NCCc3ccc(S(N)(=O)=O)cc3)ccc2Cl)C1 (stereo not drawn)	18µM*	x	x	x
CCOc1cc2c(C#N)c(N3CCCCC3)nc(N)c2c(N)n1	35%	-22%	u	u
Cc1cccc(OCC(=O)Nc2ccc(N3CCN(C(=O)c4ccccc4)CC3)cc2)c1	28µM*	-21%	-1%	2%
O=C(c1ccco1)N1CCN(Cc2ccc(Cl)cc2)CC1	-14%	u	x	u
NC(=S)N=Nc1c(O)[nH]c2ccccc12	-9%	u	13µM*	-10%
COc1ccc(NS(=O)(=O)c2cccc(NC(=O)c3ccc(Cl)nc3)c2)cc1	32µM*	u	-11%	-12%
COc1cccc([C@@H]2Oc3ccc(Br)cc3C[C@H]2OC(=O)NS(=O)(=O)c2ccc(F)cc2)c1	x	x	x	1%
CC(C)N(C(=O)Nc1ccc2nccnc2c1)C(C)C	-3%	-6%	x	3.5µM*
CC#CCN1c2ccccc2[C@]23C[C@@H](C(=O)OC)N(S(=O)(=O)c4ccc(Br)cc4)C2=NC(C(=O)OC)=C(C(=O)OC)[C@H]13	x	x	x	-1%[12.9 µM]
O=C(COc1ccc(Cl)cc1)Nc1ccc2nc(SCC(=O)N3CCOCC3)sc2c1	-24%	-18%	-15%	x
COC(=O)c1c(OCCN2CCCCC2)cc(=O)n2c1CCN(Cc1cccc3nccnc13)CC2	2%	-15%	i	x
COc1ccc(Nc2ncnc3sccc23)cc1OC	25%	-12%	u	5%
COc1ccc(C(=O)c2sc(NC(C)C)nc2N)cc1OC	4%	11µM*	x	1%
SMILES	FMDV inh	VACV Venus inh	Vaccinia mCherry	Giardia FBPA inh
C=C(c1nc2ccccc2s1)C1Cc2cccc3c2N(CCC3)C1 (stereo not drawn)	x	i	i	x
COc1ccc(-c2cn3cccnc3n2)cc1NC(=O)Nc1ccc(Cl)cc1	5%	-21%	-18%	x
COc1ccc(CN2CC[C@H]3C=CC[C@@H](C(=O)NCc4cccnc4)[C@H]3C2=O)cc1OC	x	-4%	i	x
O=C(C[n+]1ccccc1Cl)c1ccc(Br)cc1	x	-14%	-13%	x
COCC1CCCN(c2nc(CN3CCN(C(=O)c4ccco4)CC3)nc3ccccc23)C1 (stereo not drawn)	3%	-1%	-10%	x
C[C@H](CO)N1C[C@H](C)[C@@H](CN(C)Cc2ccc(Cl)c(Cl)c2)Oc2c(NC(=O)Cc3ccccc3)cccc2C1=O	2%	u	5.6µM*	x
CCC1C(=O)NCCN1Cc1ccc2c(c1)CN(Cc1ccc(OC)cc1OC)CCO2 (stereo not drawn)	-9%	1%	-10%	x
Cc1cccc(N2CCN(C(=O)CCCSc3nc4ccccc4[nH]3)CC2)c1C	35µM*	-22%	-17%	1%
CCOC(=O)Cc1csc(NC(=O)COc2ccc(N(C)S(=O)(=O)c3cccs3)cc2)n1	25µM*	-19%	x	-8%
CCSc1ncc(Cl)c(C(=O)Nc2ccc(S(=O)(=O)N3CCCCC3CC)cc2)n1 (stereo not drawn)	1%	-23%	-23%	x
O=[N+]([O-])c1cc(Cl)cc2c1nc(NCCO)c1ccccc12	-7%	u	0.89µM*	-2%
CCCCCCCCSC1=CC(=O)C(OC)=C(OC)C1=O	18µM*	-8%	-7%	x
COc1cc2c(C#N)c(N3CCCCC3)nc(N)c2c(N)n1	7%	u	u	2.2µM*
COc1ccc(C(=O)Nn2c(SCC(=O)N3CCC(C)CC3)nc3ccccc3c2=O)cc1	11µM*	x	x	18%
COc1ccc(CCNc2cc(N3CCN(C(=O)c4ccccc4F)CC3)ccc2[N+](=O)[O-])cc1OC	3.5µM*	u	u	-7%
COc1ccc2cc(CNCCOCCOCCNCc3ccc4cc(OC)ccc4c3)ccc2c1	40µM*	u	u	x
Cc1ccc(NC2=C/C(=N/S(=O)(=O)c3cccs3)c3ccccc3C2=O)cc1	7.9µM*	u	-15%	u
CCCCOc1cccc(C(=O)Nc2ccc3oc(-c4cccnc4)nc3c2)c1	16µM*	-15%	-20%	x
C/C=C(/C)C(=O)O[C@H]1C[C@@]2(C)O[C@H]2[C@@H](OC(C)=O)C2(C)CC[C@@](O)(C(C)C)C12 (stereo partly drawn)	x	x	x	4%
O=C1CCN(Cc2cccn2-c2ccccn2)CCN1Cc1ccccc1C(F)(F)F	0%	11%	-14%	x
COc1cccc(C(=O)c2sc(NC(C)C)nc2N)c1	9%	7.1µM*	x	-19%
Cc1cccc2sc(NNC(=O)c3ccc(S(=O)(=O)N4CCCC(C)C4)cc3)nc12 (stereo not drawn)	10µM*	u	u	-26%
C#CCOCCOCCOCCNc1nc(N2CCN(C(=O)CCCCCCCCCCNC(=O)Cn3cc(C[C@@H](C)O)nn3)CC2)nc(N2CCN(C(=O)CCCCCCCCCCNC(=O)[C@H](CCCN=C(N)N)n3cc(C[C@@H](C)CC)nn3)CC2)n1	u	11µM*	-21%	x
COc1ccc(NC(=O)c2ccc3oc(=O)c(S(=O)(=O)c4ccc(F)cc4)cc3c2)cc1OC	u	-14%	-14%	x
CCOc1cc2[nH]c(=O)n(CCCCC(=O)N3CCN(c4cccc(Cl)c4)CC3)c(=O)c2cc1OCC	25µM*	u	u	x
CCN(CC)S(=O)(=O)c1ccc(-c2nnc(SCC(=O)Nc3nc(C)cs3)o2)cc1	x	11µM*	5µM*	-1%
COc1ccc(Nc2nc3c(S(=O)(=O)c4ccccc4)nnn3c3ccc(Cl)cc23)c(OC)c1	u	-10%	-14%	x
